About 79,000 compounds went through this panel and 15% of them were active in at least one assay; those are over-represented in the sample as a whole. Calls of active or inactive are those of the source. Cut-off read from the data, not from the text of the source: active = growth inhibition above about 70%; inactive = the rest.
Assays:
[1] = NCI Yeast Anticancer Drug Screen. Data for the wt1 strain (AID 149);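 note: 0% = growth of vehicle-treated wt1 cultures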; conditions: S. cerevisiae wt1 strain (SPY 50644) growth inhibition, stronger effect = higher value
Method in brief: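 wt1 yeast, compound-treated; % growth inhibition vs vehicle control.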

[2] = NCI Yeast Anticancer Drug Screen. Data for the rad50EPP+ strain (AID 151);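 note: 0% = growth of vehicle-treated control cultures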; conditions: S. cerevisiae rad50 mutant strain, stronger effect = higher value
Method in brief: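 Compounds were applied to the rad50EPP+ yeast strain, which bears a defined DNA repair alteration, and growth inhibition was determined relative to vehicle-treated cultures.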

[3] = NCI Yeast Anticancer Drug Screen. Data for the mgt1 strain (AID 153); conditions: S. cerevisiae mgt1 mutant growth inhibition, stronger effect = higher value
Method in brief: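 Strain: mgt1 yeast, one of a set carrying defined DNA damage repair or cell cycle control alterations. Compound-treated growth compared with vehicle.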

[4] = NCI Yeast Anticancer Drug Screen. Data for the rad50 strain (AID 155);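 note: 0% = growth of vehicle-only cultures of the same strain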; conditions: S. cerevisiae rad50 strain growth inhibition, stronger effect = higher value
Method in brief: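 Genetically altered yeast (DNA repair pathway); compound treatment; growth inhibition vs vehicle ctrl.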

[5] = NCI Yeast Anticancer Drug Screen. Data for the mec2-1 strain (AID 157); conditions: S. cerevisiae mec2-1 strain, stronger effect = higher value
Method in brief: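 Strain: mec2-1 (DNA repair/cell cycle alteration). Compound exposure, then growth measured; inhibition expressed relative to vehicle.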

[6] = NCI Yeast Anticancer Drug Screen. Data for the rad14 strain (AID 159);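 note: 0% = growth of vehicle-treated control cultures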; conditions: S. cerevisiae rad14 strain growth inhibition, stronger effect = higher value
Method in brief: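 Test compounds were applied to a repair-deficient yeast strain. Its growth was then compared with that of cultures given vehicle alone, and inhibition was expressed relative to those controls.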

[7] = NCI Yeast Anticancer Drug Screen. Data for the sgs1 mgt1 strain (AID 161);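 note: 0% = growth of cultures given vehicle only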; conditions: S. cerevisiae sgs1 mgt1 strain, stronger effect = higher value
Method in brief: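 Genetically altered yeast, compound exposure, growth inhibition relative to vehicle.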

[8] = NCI Yeast Anticancer Drug Screen. Data for the CLN2oe strain (AID 163);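 note: 0% = growth of vehicle-only control cultures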; conditions: S. cerevisiae CLN2oe strain, stronger effect = higher value
Method in brief: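 Growth of a genetically modified yeast strain is measured after compound exposure and compared with cultures given vehicle alone.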

[9] = NCI Yeast Anticancer Drug Screen. Data for the cln2 rad14 strain (AID 165);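 note: 0% = growth equal to vehicle treated cultures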; conditions: S. cerevisiae cln2 rad14 strain, stronger effect = higher value
Method in brief: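 Compounds are applied to the cln2 rad14 yeast strain, and growth is then compared with that of vehicle-treated cultures to give inhibition.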

[10] = NCI Yeast Anticancer Drug Screen. Data for the bub3 strain (AID 167); conditions: S. cerevisiae bub3 mutant strain, stronger effect = higher value
Method in brief: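 Yeast carrying a defined mutation is treated with each compound, and growth is compared with that of vehicle-exposed cells to give inhibition.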

[11] = NCI Yeast Anticancer Drug Screen. Data for the wt2 strain (AID 169);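 note: 0% = growth of vehicle-treated yeast cultures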; conditions: S. cerevisiae wt2 strain growth inhibition, stronger effect = higher value
Method in brief: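 This strain belongs to a panel of yeast strains with defined genetic alterations in DNA damage repair or cell cycle control. Compounds are applied, and growth inhibition is measured against vehicle-treated cultures.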

[12] = NCI Yeast Anticancer Drug Screen. Data for the mlh1 strain (AID 171);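 note: 0% = growth of vehicle-treated control cultures of the same strain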; conditions: S. cerevisiae mlh1 strain growth inhibition, stronger effect = higher value
Method in brief: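 Growth of the mutant yeast strain after compound exposure, expressed as inhibition relative to vehicle-only controls.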

[13] = NCI Yeast Anticancer Drug Screen. Data for the sgs1 strain (AID 173);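 note: 0% = growth of vehicle-only control cultures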; conditions: S. cerevisiae sgs1 mutant, stronger effect = higher value
Method in brief: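 Growth of a yeast strain bearing a defined genetic alteration is measured after compound treatment. Inhibition is expressed relative to vehicle-only controls.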

[14] = NCI Yeast Anticancer Drug Screen. Data for the mlh1 rad18 strain (AID 175); conditions: S. cerevisiae mlh1 rad18 strain growth inhibition, stronger effect = higher value
Method in brief: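 Read-out is yeast growth inhibition, calculated against vehicle-only controls. The compound was applied to a strain engineered with DNA damage repair alterations.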

[15] = NCI Yeast Anticancer Drug Screen. Data for the rad18 strain (AID 177); conditions: S. cerevisiae rad18 mutant growth inhibition, stronger effect = higher value
Method in brief: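 Growth of the mutant yeast strain after compound exposure, normalised to vehicle-only cultures.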

[16] = NCI Yeast Anticancer Drug Screen. Data for the rad52 strain (AID 147);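 note: 0% = growth of vehicle-treated control cultures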; conditions: S. cerevisiae rad52 mutant growth inhibition, stronger effect = higher value
Method in brief: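 Compounds are applied to a genetically defined yeast strain lacking normal DNA damage repair, and inhibition of growth is expressed relative to cultures given vehicle only.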

[17] = at 5.0 µM (retest, dose inferred, filed as 0.5)
[18] = at 50.0 µM (retest, dose inferred, filed as 5.0)

Measured: growth inhibition

O=C(Oc1ccc([N+](=O)[O-])cc1)c1ccc([N+](=O)[O-])cc1
active: [4]; [18] 82% | [7]; [18] 86% | [10]; [17] 76% | [10]; [18] 88% | [10]; at 50.0 µM 85% | [14]; [18] 83% | [14]; at 50.0 µM 86.2%
inactive: [1]; at 1.2 µM 1% | [1]; at 3.7 µM 0% | [1]; at 11.0 µM 3% | [1]; at 33.0 µM -1% | [1]; at 100.0 µM 11% | [2]; at 1.2 µM 5% | [2]; at 3.7 µM 2% | [2]; at 11.0 µM -3% | [2]; at 33.0 µM 9% | [2]; at 100.0 µM 11% | [3]; at 1.2 µM 0% | [3]; at 3.7 µM 1% | [3]; at 11.0 µM 2% | [3]; at 33.0 µM 9% | [3]; at 100.0 µM 13% | [4]; at 1.2 µM 9% | [4]; at 3.7 µM 6% | [4]; [17] 45% | [4]; at 11.0 µM 5% | [4]; at 33.0 µM 40% | [4]; at 50.0 µM 50.8% | [4]; at 100.0 µM 62% | [5]; at 1.2 µM 1% | [5]; at 3.7 µM 2% | [5]; [17] 25% | [5]; at 11.0 µM 2% | [5]; at 33.0 µM 7% | [5]; [18] 33% | [5]; at 50.0 µM 53.7% | [5]; at 100.0 µM 10% | [6]; at 1.2 µM 7% | [6]; at 3.7 µM 5% | [6]; at 11.0 µM 3% | [6]; at 33.0 µM 19% | [6]; at 100.0 µM 41% | [7]; [17] 61% | [7]; at 50.0 µM 68.5% | [8]; at 1.2 µM 1% | [8]; at 3.7 µM 2% | [8]; at 11.0 µM 2% | [8]; at 33.0 µM 10% | [8]; at 100.0 µM 10% | [9]; [17] 18% | [9]; [18] 28% | [9]; at 50.0 µM 31.1% | [10]; at 1.2 µM 3% | [10]; at 3.7 µM 4% | [10]; at 11.0 µM 4% | [10]; at 33.0 µM 12% | [10]; at 100.0 µM 15% | [11]; at 1.2 µM -7% | [11]; at 3.7 µM -5% | [11]; at 11.0 µM -8% | [11]; at 33.0 µM -8% | [11]; at 100.0 µM -5% | [12]; at 1.2 µM 3% | [12]; at 3.7 µM 2% | [12]; at 11.0 µM 2% | [12]; at 33.0 µM 17% | [12]; at 100.0 µM 35% | [13]; at 1.2 µM -4% | [13]; at 3.7 µM -18% | [13]; at 11.0 µM -22% | [13]; at 33.0 µM 7% | [13]; at 100.0 µM 43% | [14]; [17] 67%

Cc1cccc2c1C1c3c(C)cccc3C(CC(=O)O)CC1CC2 (centres undefined)
inactive: [1]; at 1.2 µM 2% | [2]; at 1.2 µM 15% | [2]; at 3.7 µM 25% | [2]; at 11.0 µM 53% | [2]; at 33.0 µM 66% | [2]; at 100.0 µM 48% | [4]; at 1.2 µM 13% | [4]; [17] 22% | [5]; at 1.2 µM 5% | [5]; at 3.7 µM 61% | [5]; [17] 8% | [7]; [17] 11% | [8]; at 1.2 µM 16% | [9]; [17] 6% | [10]; at 1.2 µM 10% | [10]; [17] 6% | [11]; at 1.2 µM 5% | [11]; at 3.7 µM 60% | [12]; at 1.2 µM 6% | [13]; at 1.2 µM 10% | [14]; [17] 7% | [15]; at 1.2 µM 11% | [15]; at 3.7 µM 69%
active: [1]; at 3.7 µM 77% | [1]; at 11.0 µM 98% | [1]; at 33.0 µM 96% | [1]; at 100.0 µM 92% | [4]; at 3.7 µM 90% | [4]; at 11.0 µM 97% | [4]; at 33.0 µM 93% | [4]; [18] 96% | [4]; at 50.0 µM 99% | [4]; at 100.0 µM 85% | [5]; at 11.0 µM 98% | [5]; at 33.0 µM 96% | [5]; [18] 98% | [5]; at 50.0 µM 99% | [5]; at 100.0 µM 90% | [7]; [18] 98% | [7]; at 50.0 µM 99.5% | [8]; at 3.7 µM 90% | [8]; at 11.0 µM 99% | [8]; at 33.0 µM 94% | [8]; at 100.0 µM 88% | [9]; [18] 98% | [9]; at 50.0 µM 98.8% | [10]; at 3.7 µM 71% | [10]; at 11.0 µM 97% | [10]; at 33.0 µM 95% | [10]; [18] 96% | [10]; at 50.0 µM 98.8% | [10]; at 100.0 µM 87% | [11]; at 11.0 µM 98% | [11]; at 33.0 µM 96% | [11]; at 100.0 µM 90% | [12]; at 3.7 µM 71% | [12]; at 11.0 µM 98% | [12]; at 33.0 µM 97% | [12]; at 100.0 µM 90% | [13]; at 3.7 µM 75% | [13]; at 11.0 µM 98% | [13]; at 33.0 µM 96% | [13]; at 100.0 µM 92% | [14]; [18] 97% | [14]; at 50.0 µM 99.2% | [15]; at 11.0 µM 98% | [15]; at 33.0 µM 95% | [15]; at 100.0 µM 88%

O=C1C(=O)c2cccc([N+](=O)[O-])c2-c2ccccc21
inactive: [16]; at 1.2 µM 6% | [16]; at 3.7 µM -4% | [16]; at 11.0 µM 37% | [2]; at 1.2 µM -2% | [2]; at 3.7 µM -14% | [2]; at 11.0 µM 24% | [3]; at 1.2 µM 2% | [3]; at 3.7 µM -2% | [3]; at 11.0 µM 6% | [4]; at 1.2 µM -78% | [4]; at 3.7 µM -4% | [4]; [17] 19% | [4]; at 11.0 µM 55% | [5]; at 1.2 µM 5% | [5]; at 3.7 µM 9% | [5]; [17] 31% | [5]; at 11.0 µM 10% | [6]; at 1.2 µM 11% | [6]; at 3.7 µM 20% | [6]; at 11.0 µM 62% | [7]; [17] 31% | [8]; at 1.2 µM -6% | [8]; at 3.7 µM -5% | [8]; at 11.0 µM -1% | [9]; [17] 1% | [10]; at 1.2 µM 32% | [10]; at 3.7 µM 35% | [10]; [17] 53% | [10]; at 11.0 µM 47% | [11]; at 1.2 µM 30% | [11]; at 3.7 µM 47% | [11]; at 11.0 µM 66% | [12]; at 1.2 µM -3% | [12]; at 3.7 µM -1% | [12]; at 11.0 µM 3% | [13]; at 1.2 µM 16% | [13]; at 3.7 µM 11% | [13]; at 11.0 µM 35% | [14]; [17] 37% | [15]; at 1.2 µM 1% | [15]; at 3.7 µM 6% | [15]; at 11.0 µM 15%
active: [16]; at 33.0 µM 99% | [16]; at 100.0 µM 97% | [2]; at 33.0 µM 99% | [2]; at 100.0 µM 98% | [3]; at 33.0 µM 99% | [3]; at 100.0 µM 98% | [4]; at 33.0 µM 99% | [4]; [18] 98% | [4]; at 50.0 µM 98.5% | [4]; at 100.0 µM 96% | [5]; at 33.0 µM 99% | [5]; [18] 99% | [5]; at 50.0 µM 99.2% | [5]; at 100.0 µM 97% | [6]; at 33.0 µM 99% | [6]; at 100.0 µM 98% | [7]; [18] 99% | [7]; at 50.0 µM 98.9% | [8]; at 33.0 µM 99% | [8]; at 100.0 µM 98% | [9]; [18] 98% | [9]; at 50.0 µM 97.8% | [10]; at 33.0 µM 99% | [10]; [18] 98% | [10]; at 50.0 µM 98.8% | [10]; at 100.0 µM 99% | [11]; at 33.0 µM 99% | [11]; at 100.0 µM 98% | [12]; at 33.0 µM 99% | [12]; at 100.0 µM 98% | [13]; at 33.0 µM 99% | [13]; at 100.0 µM 96% | [14]; [18] 98% | [14]; at 50.0 µM 98.8% | [15]; at 33.0 µM 99% | [15]; at 100.0 µM 98%
